Inconclusive results are not listed. The source made the active and inactive calls. Calls follow the shape of the dose curve; as a rule, active = well fitted inhibition curve with a large enough effect; inconclusive = small, poorly fitted or top-dose-only effect; inactive = flat fitted curve, though single readings scatter.
Legend:
[1] = test system: NIH3T3; assay: Cytotoxic Profiling of Annotated Libraries Using Quantitative High-Throughput Screening (AID 1296008); settings: Five cell lines viability, CellTiter-Glo ATP luminescence, 48-72 h; max response: hits give low values
Outline: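 Cytotoxicity was measured as CellTiter-Glo ATP luminescence, read after 10 min at room temperature. Compound treatment of the cells lasted 48 or 72 hr at 37 degrees Celsius in a qHTS format.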

[2] = test system: HACAT; assay: qHTS assay to identify novel small-molecules to repurpose for Merkel cell carcinoma treatment (AID 1296009); settings: MCC and control cell lines, CellTiter-Glo viability, 72 h; at 44.8 µM (top of the series) unless noted; also: potency is read from the fitted curve at half-maximal effect
Outline: (§1)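 Cell viability measured by CellTiter-Glo following 72 hr compound treatment at 37 degree celsius, with NPC and MIPE libraries tested in 8- and 11-point concentration series.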

[3] = test system: MCC-13; assay: as above; settings: MCC and control cell lines, CellTiter-Glo viability, 72 h; series mostly up to 46 µM
Outline: as §1

[4] = test system: MCC-26; assay: as above; settings: MCC and control cell lines, CellTiter-Glo viability, 72 h; series mostly up to 46 µM
Outline: as §1

[5] = test system: MKL-1; assay: as above; settings: MCC and control cell lines, CellTiter-Glo viability, 72 h; series mostly up to 46 µM
Outline: as §1

[6] = test system: WaGa; assay: as above; settings: MCC and control cell lines, CellTiter-Glo viability, 72 h; series mostly up to 46 µM
Outline: as §1

[7] = test system: UISO; assay: as above; settings: MCC and control cell lines, CellTiter-Glo viability, 72 h; series mostly up to 46 µM
Outline: as §1

[8] = test system: MKL-2; assay: as above; settings: MCC and control cell lines, CellTiter-Glo viability, 72 h; series mostly up to 46 µM
Outline: as §1

[9] = test system: NIH3T3; assay: as above; settings: MCC and control cell lines, CellTiter-Glo viability, 72 h; at 44.8 µM (top of the series) unless noted
Outline: as §1

[10] = test system: HEK293T; assay: as above; settings: MCC and control cell lines, CellTiter-Glo viability, 72 h; at 44.8 µM (top of the series) unless noted
Outline: as §1
% is scaled to controls: 0 for no effect and ±100 for the full control effect.
Also: nearly all actives have a fitted effect of over 60% in size.

O=C(O)c1ccccc1Nc1cc(Cl)ccc1C(=O)O
inactive: max response [1] -15.4% | outcome [2] inactive [at 17.4 µM] | Potency [3] | Potency [4] | Potency [5] | Potency [6]

CO/N=C(/C(=O)N[C@@H]1C(=O)N2C(C(=O)OCOC(=O)C(C)(C)C)=C(C)CS[C@H]12)c1csc(N)n1
inactive: max response [1] 0.923% | outcome [2] | Potency [3] | Potency [4] | Potency [5] | Potency [7]

Nc1cc(C(F)(F)F)ccc1S
inactive: outcome [1] | outcome [2] | outcome [9]
active: Potency [8] 11.9 µM | Potency [7] 13.3 µM

O=C(O)Cn1c(=O)n(Cc2ccc(Br)cc2F)c(=O)c2ccc(Cl)cc21
inactive: outcome [1] | outcome [10] | Potency [3] | Potency [4] | Potency [5] | Potency [8] | outcome [9] | Potency [7] | Potency [6]

O=C1NC(c2ccccc2)(c2ccccc2)C(=O)N1COP(=O)(O)O
inactive: outcome [1] | outcome [10] | Potency [3] | Potency [4] | Potency [5] | Potency [8] | outcome [9] | Potency [7] | Potency [6]

c1ccc2c(c1)CCc1ccccc1N2
inactive: outcome [1] | outcome [10] | Potency [3] | Potency [4] | Potency [5] | Potency [8] | outcome [9] | Potency [7] | Potency [6]

O=C(CO)[C@@H](O)[C@H](O)[C@@H](O)CO
inactive: outcome [1] | outcome [10] | Potency [3] | Potency [4] | Potency [5] | Potency [8] | outcome [9] | Potency [7] | Potency [6]

O=C1CC2(CCCC2)CC(=O)N1CCNCC1COc2ccccc2O1 (stereo unspecified)
inactive: max response [1] -7.46% | outcome [10] | Potency [3] | Potency [4] | Potency [5] | Potency [8] | Potency [7] | Potency [6]

CCOC(=O)C(=O)CCc1ccccc1
inactive: max response [1] -3.41% | outcome [2] | Potency [4] | Potency [5] | Potency [8] | Potency [7] | Potency [6]

CC(C)Cc1ccc(C(C)C(=O)OCc2ccccn2)cc1 (stereo unspecified)
inactive: max response [1] -1.73% | outcome [2] | Potency [3] | Potency [4] | Potency [5] | Potency [7] | Potency [6]

O=C1Cc2cc(Cl)ccc2N1
inactive: max response [1] 3.19% | outcome [2] | Potency [3] | Potency [4] | Potency [5] | Potency [6]

Nc1c[n+](N2CCOCC2)no1
inactive: outcome [1] | outcome [10] | Potency [3] | Potency [4] | Potency [5] | Potency [8] | outcome [9] | Potency [7] | Potency [6]

CCCCC(CC)COC(=O)c1ccccc1C(=O)O (stereo unspecified)
inactive: max response [1] -2.08% | outcome [10] inactive [at 92 µM] | Potency [3] | Potency [4] | Potency [5] | Potency [8] | Potency [7] | Potency [6]

NC(=O)NC1N=C([O][Al])NC1=O (stereo unspecified)
inactive: max response [1] 1.11% | outcome [10] | Potency [3] | Potency [4] | Potency [5] | Potency [8] | Potency [7] | Potency [6]

Cc1c(F)cc2c(=O)c(C(=O)O)cn3c2c1CCC3C (stereo unspecified)
inactive: max response [1] -8.9% | outcome [10] | Potency [3] | Potency [4] | Potency [5] | Potency [8] | Potency [7] | Potency [6]

CCOc1ccccc1OCC1CNCCO1 (stereo unspecified)
inactive: outcome [1] | outcome [10] | Potency [3] | Potency [4] | Potency [5] | Potency [8] | outcome [9] | Potency [7] | Potency [6]

OC[C@]1(O)OC[C@@H](O)[C@H](O)[C@@H]1O
inactive: outcome [1] | outcome [10] | Potency [3] | Potency [4] | Potency [5] | Potency [8] | outcome [9] | Potency [7] | Potency [6]

CC(=O)OC/C=C(C)/C=C/C=C(C)/C=C/C1=C(C)CCCC1(C)C
active: Potency [8] 3.76 µM
inactive: max response [1] 1.83% | outcome [2] | Potency [3] | Potency [4] | Potency [7]

CC1CCCCN1CCCOC(=O)c1ccc(OC2CCCCC2)cc1 (stereo unspecified)
inactive: max response [1] -13.4% | outcome [2] | Potency [3] | Potency [4] | Potency [7]

CN1CCN(N)CC1
inactive: outcome [1] | outcome [10] | Potency [3] | Potency [4] | Potency [5] | Potency [8] | outcome [9] | Potency [7] | Potency [6]

Nc1ccc(C(=O)N2CC3CC(CN(Cc4ccccc4)C3)C2)cc1
inactive: outcome [1] | outcome [10] | Potency [3] | Potency [4] | Potency [5] | Potency [8] | outcome [9] | Potency [7] | Potency [6]

CC(C)(C)CC(=O)OCC(=O)[C@@]1(O)CC[C@H]2[C@@H]3CCC4=CC(=O)C=C[C@]4(C)[C@H]3[C@@H](O)C[C@@]21C
inactive: max response [1] -9.28% | outcome [2] | Potency [3] | Potency [4] | Potency [5] | Potency [7] | Potency [6]

CN(C)CCOC1=Cc2ccccc2Sc2ccc(Cl)cc21
inactive: max response [1] -0.0906% | outcome [2] | Potency [3] | Potency [4] | Potency [5] | Potency [7]

Nc1ncnc2c1ncn2Cc1c(F)cccc1Cl
inactive: outcome [1] | outcome [10] | Potency [3] | Potency [4] | Potency [5] | Potency [8] | outcome [9] | Potency [7] | Potency [6]

O=C(O)C(=O)Nc1cccc(-c2nn[nH]n2)c1
inactive: outcome [1] | outcome [10] | Potency [3] | Potency [4] | Potency [5] | Potency [8] | outcome [9] | Potency [7] | Potency [6]

CCS(=O)(=O)c1ccc(OC)c(C(=O)OC)c1
inactive: outcome [1] | outcome [10] | Potency [3] | Potency [4] | Potency [5] | Potency [8] | outcome [9] | Potency [7] | Potency [6]

CCCCN(CCN(CCCC)C(=O)N1CCOCC1)C(=O)N1CCOCC1
inactive: max response [1] -9.41% | outcome [2] | Potency [3] | Potency [4] | Potency [5] | Potency [6]

O=C(Nc1ccc(S(=O)(=O)N2CCOCC2)cc1)c1cc(Cl)ccc1NS(=O)(=O)c1ccc(Cl)s1
inactive: outcome [1] | outcome [10] | Potency [3] | Potency [4] | Potency [5] | Potency [8] | outcome [9] | Potency [7] | Potency [6]

COc1cc2c(cc1OC)CN(C(=O)[C@H](C)N[C@@H](CCc1ccccc1)C(=O)O)[C@H](C(=O)O)C2
inactive: max response [1] -7.08% | outcome [10] | Potency [3] | Potency [4] | Potency [5] | Potency [8] | Potency [7] | Potency [6]

Cc1ccc(C(=O)Oc2ccc(C(O)CNC(C)(C)C)cc2OC(=O)c2ccc(C)cc2)cc1 (stereo unspecified)
inactive: outcome [1] | outcome [2] | Potency [3] | Potency [4] | outcome [9] | Potency [7]

COc1ccc2c(c1)c(CC(=O)OC/C=C(\C)CC/C=C(\C)CCC=C(C)C)c(C)n2C(=O)c1ccc(Cl)cc1
inactive: max response [1] 4.12% | outcome [2] | Potency [3] | Potency [4] | Potency [5] | Potency [7]

CC(CCc1ccc2c(c1)OCO2)NN (stereo unspecified)
inactive: outcome [1] | outcome [10] | Potency [3] | Potency [4] | Potency [5] | Potency [8] | outcome [9] | Potency [7] | Potency [6]

Cc1[nH]cnc1-c1ccc(Cl)cc1
inactive: outcome [1] | outcome [10] | Potency [3] | Potency [4] | Potency [5] | Potency [8] | outcome [9] | Potency [7] | Potency [6]

CC(C)C(=O)OCc1cccc(OC(=O)[C@@H]2N3C(=O)[C@@H](NC(=O)Cc4ccccc4)[C@H]3SC2(C)C)c1
inactive: max response [1] 4.46% | outcome [10] | Potency [3] | Potency [4] | Potency [5] | Potency [8] | Potency [7] | Potency [6]

CCOc1c(N2CCOCC2)cnn(C)c1=O
inactive: max response [1] -0.145% | outcome [10] | Potency [3] | Potency [4] | Potency [5] | Potency [8] | Potency [7] | Potency [6]

O=C1Nc2ccccc2C1(c1ccc(O)cc1)c1ccc(O)cc1
inactive: max response [1] -21.7% | Potency [3] | Potency [4] | Potency [5] | Potency [8]

C=CCNc1nc(NCC=C)nc(N2CCN(C(c3ccc(F)cc3)c3ccc(F)cc3)CC2)n1
inactive: max response [1] -15.1% | Potency [3] | Potency [4] | Potency [5]

CN(C)CCCOC1(Cc2ccccc2)CCCCCC1
inactive: max response [1] 0.545% | outcome [10] | Potency [3] | Potency [4] | Potency [5] | Potency [8] | Potency [7] | Potency [6]

CCCC(=O)O[C@]1(C(=O)CCl)[C@@H](C)C[C@H]2[C@@H]3CCC4=CC(=O)C=C[C@]4(C)[C@@]3(F)C(=O)C[C@@]21C
inactive: max response [1] -3.48% | Potency [3] | Potency [4]

C[C@@]12CCC[C@H]1[C@@H]1CC[C@H]3C[C@@H](O)CC[C@]3(C)[C@H]1CC2
inactive: max response [1] 0.76% | outcome [10] | Potency [3] | Potency [4] | Potency [5] | Potency [8] | Potency [7] | Potency [6]

Nc1nc(=O)n([C@@H]2O[C@H](CO)[C@@H](O)[C@@H]2F)cc1I
inactive: max response [1] -21.4% | outcome [10] | Potency [4] | Potency [5] | Potency [8]

CCC(=O)Oc1ccc2c(c1)CC[C@@H]1[C@@H]2CC[C@@]2(C)[C@H]1C[C@@H](OC(=O)CC)[C@@H]2OC(=O)CC
inactive: outcome [1] | Potency [3] | Potency [4] | Potency [5] | Potency [8] | outcome [9] | Potency [7]

CCN1CCCC1CN (stereo unspecified)
inactive: max response [1] -1.87% | outcome [10] | Potency [3] | Potency [4] | Potency [5] | Potency [8] | Potency [7] | Potency [6]

Cc1ccccc1N1CCN(CCc2nnc3n2CCCC3)CC1
inactive: max response [1] 4.77% | outcome [10] | Potency [3] | Potency [4] | Potency [5] | Potency [8] | Potency [7] | Potency [6]

COc1cc2nc(Cl)nc(N)c2cc1OC
inactive: max response [1] -0.129% | Potency [3] | Potency [4] | Potency [5] | Potency [8]

CN(C)[C@@H]1C(=O)C(C(N)=O)=C(O)[C@@]2(O)C(=O)C3=C(O)c4c(O)cccc4C[C@H]3C[C@@H]12
inactive: max response [1] 1.19% | Potency [3] | Potency [4]

Cc1cccc(N(C)C(=S)Oc2ccc3c(c2)C2CCC3C2)c1 (stereo unspecified)
inactive: max response [1] -24.5% | Potency [3] | Potency [4] | Potency [5]

CCOc1ccc(NS(=O)(=O)c2ccc(N)cc2)nn1
inactive: max response [1] 3.16% | outcome [10] | Potency [3] | Potency [4] | Potency [5] | Potency [8] | Potency [7] | Potency [6]
